Inconclusive results are not listed. Calls of active or inactive are those of the source. Calls follow the shape of the dose curve; as a rule, active = well fitted curve in the direction sought with a large enough effect; inconclusive = small, poorly fitted or top-dose-only effect, or another doubt; inactive = no such curve, though single readings can be large; an effect the other way counts as inactive or inconclusive.
Columns and labels:
[1] = Quantitative High-Throughput drug screen in 47 multiple myeloma cell lines against the NCATS MIPE library collection: KMS12PE_JCRB cell viability assay (AID 1918972); also: nearly all actives have a fitted effect of over 30% in size
Method in brief: (§1)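 qHTS of the MIPE 4.0 collection: 500 myeloma cells/well, 48 h drug exposure at 37C in 5% CO2, then CellTiter-Glo for 5 min at room temperature before luminescence reading.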

[2] = Quantitative High-Throughput drug screen in 47 multiple myeloma cell lines against the NCATS MIPE library collection: KMS20_JCRB cell viability assay (AID 1918973); also: nearly all actives have a fitted effect of over 45% in size
Method in brief: (§2)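 Inhibition of cell viability is measured here. Each line was plated at 500 cells per well, treated with MIPE 4.0 drugs, kept 48 hours at 37C, then assayed for ATP content by CellTiter-Glo luminescence.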

[3] = Quantitative High-Throughput drug screen in 47 multiple myeloma cell lines against the NCATS MIPE library collection: KMS26_JCRB cell viability assay (AID 1918975); also: nearly all actives have a fitted effect of over 45% in size
Method in brief: as §1

[4] = Quantitative High-Throughput drug screen in 47 multiple myeloma cell lines against the NCATS MIPE library collection: NCIH929_DSMZ cell viability assay (AID 1918978); also: nearly all actives have a fitted effect of over 35% in size
Method in brief: (§3)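 Viability after 48 h drug exposure was measured as ATP-dependent luminescence. Cells, 500 per well, sat at 37 °C under 5% CO2; DMSO wells set 100%, media-only wells 0%.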

[5] = Quantitative High-Throughput drug screen in 47 multiple myeloma cell lines against the NCATS MIPE library collection: OCIMY1_PLB cell viability assay (AID 1918979); also: nearly all actives have a fitted effect of over 35% in size
Method in brief: as §3

[6] = Quantitative High-Throughput drug screen in 47 multiple myeloma cell lines against the NCATS MIPE library collection: MM1R_ATCC cell viability assay (AID 1918981); also: nearly all actives have a fitted effect of over 35% in size
Method in brief: as §3

[7] = Quantitative High-Throughput drug screen in 47 multiple myeloma cell lines against the NCATS MIPE library collection: LP1_DSMZ cell viability assay (AID 1918982); also: nearly all actives have a fitted effect of over 35% in size
Method in brief: as §3

[8] = Quantitative High-Throughput drug screen in 47 multiple myeloma cell lines against the NCATS MIPE library collection: KMS28PE_JCRB cell viability assay (AID 1918983); also: nearly all actives have a fitted effect of over 35% in size
Method in brief: as §3

[9] = Quantitative High-Throughput drug screen in 47 multiple myeloma cell lines against the NCATS MIPE library collection: KMS34_JCRB cell viability assay (AID 1918985); also: nearly all actives have a fitted effect of over 40% in size
Method in brief: as §3

[10] = Quantitative High-Throughput drug screen in 47 multiple myeloma cell lines against the NCATS MIPE library collection: XG6_PLB cell viability assay (AID 1919865); also: nearly all actives have a fitted effect of over 40% in size
Method in brief: as §3

[11] = Quantitative High-Throughput drug screen in 47 multiple myeloma cell lines against the NCATS MIPE library collection: MMM1_PLB cell viability assay (AID 1918976); also: nearly all actives have a fitted effect of over 35% in size
Method in brief: as §3

[12] = Quantitative High-Throughput drug screen in 47 multiple myeloma cell lines against the NCATS MIPE library collection: MM1S_ATCC cell viability assay (AID 1918980); also: nearly all actives have a fitted effect of over 45% in size
Method in brief: as §3

[13] = Quantitative High-Throughput drug screen in 47 multiple myeloma cell lines against the NCATS MIPE library collection: L363_DSMZ cell viability assay (AID 1918984); conditions: L363 myeloma viability, CellTiter-Glo ATP luminescence, 48 h; viability (% of control): at 45.8 µM (top of the series); also: nearly all actives have a fitted effect of over 40% in size
Method in brief: as §3

[14] = Quantitative High-Throughput drug screen in 47 multiple myeloma cell lines against the NCATS MIPE library collection: OCIMY7_PLB cell viability assay (AID 1918987); conditions: OCI-MY7 myeloma viability, CellTiter-Glo ATP, 48 h; viability (% of DMSO): at 45.8 µM (top of the series); also: nearly all actives have a fitted effect of over 65% in size
Method in brief: as §3

[15] = Quantitative High-Throughput drug screen in 47 multiple myeloma cell lines against the NCATS MIPE library collection: OCIMY5_PLB cell viability assay (AID 1918988); also: nearly all actives have a fitted effect of over 65% in size
Method in brief: as §3

[16] = Quantitative High-Throughput drug screen in 47 multiple myeloma cell lines against the NCATS MIPE library collection: OPM1_PLB cell viability assay (AID 1918989); also: nearly all actives have a fitted effect of over 40% in size
Method in brief: as §3

[17] = Quantitative High-Throughput drug screen in 47 multiple myeloma cell lines against the NCATS MIPE library collection: SKMM1_PLB cell viability assay (AID 1919863); conditions: SKMM1 myeloma viability, CellTiter-Glo ATP, 48 h; viability: active compounds read low; also: nearly all actives have a fitted effect of over 35% in size
Method in brief: as §3

[18] = Quantitative High-Throughput drug screen in 47 multiple myeloma cell lines against the NCATS MIPE library collection: U266_ATCC cell viability assay (AID 1919864); also: nearly all actives have a fitted effect of over 35% in size
Method in brief: as §3

[19] = Quantitative High-Throughput drug screen in 47 multiple myeloma cell lines against the NCATS MIPE library collection: MOLP8_DSMZ cell viability assay (AID 1918977); also: nearly all actives have a fitted effect of over 45% in size
Method in brief: as §3

[20] = Quantitative High-Throughput drug screen in 47 multiple myeloma cell lines against the NCATS MIPE library collection: KMS21BM_JCRB cell viability assay (AID 1918974); conditions: ATP luminescence, 48 h; viability: at 45.8 µM (top of the series)
Method in brief: as §2
Potency is read from the fitted curve at half-maximal effect.

CN1CCN2c3ncccc3Cc3ccccc3C2C1 (configuration not stated)
inactive: Potency [1] | Potency [2] | Potency [3] | Potency [4] | Potency [5] | Potency [6] | Potency [7] | Potency [8] | Potency [9] | Potency [10]

CCCCN(CCCC)CC(O)c1cc(Cl)cc2c1-c1ccc(Cl)cc1C2=Cc1ccc(Cl)cc1 (configuration not stated)
active: Potency [2] 11.8 µM | Potency [11] 23.5 µM | Potency [12] 23.5 µM | Potency [14] 26.4 µM | Potency [15] 10.5 µM | Potency [16] 18.7 µM | Potency [17] 33.2 µM | Potency [10] 26.4 µM
inactive: Potency [1] | Potency [13] | Potency [18]

COc1ccc2ccc(=O)oc2c1CC=C(C)C
inactive: Potency [2] | Potency [16]
active: Potency [1] 20.9 µM | Potency [11] 16.6 µM | Potency [19] 8.33 µM | Potency [12] 2.96 µM | Potency [6] 13.2 µM | Potency [13] 10.5 µM | Potency [9] 13.2 µM | Potency [15] 8.33 µM | Potency [18] 13.2 µM

Cc1cc(C(C)Nc2ccccc2)c2nc(N3CCOCC3)cc(=O)n2c1 (configuration not stated)
inactive: Potency [11] | Potency [19] | Potency [18]
active: Potency [1] 16.6 µM | Potency [2] 10.5 µM | Potency [12] 0.332 µM | Potency [14] 2.09 µM | Potency [10] 1.05 µM

CCN1CCC(n2cc(CNc3cc(Cl)c4ncc(C#N)c(Nc5ccc(F)c(Cl)c5)c4c3)nn2)CC1
active: Potency [1] 8.33 µM | Potency [2] 16.6 µM | Potency [3] 8.33 µM | Potency [11] 14.8 µM | Potency [4] 20.9 µM | Potency [12] 16.6 µM | Potency [6] 8.33 µM | Potency [8] 7.43 µM | Potency [13] 4.69 µM | Potency [15] 4.18 µM | Potency [16] 18.7 µM | Potency [17] 5.9 µM | Potency [10] 14.8 µM

C[C@@]1(C(=O)Nc2ccc(F)nc2)CCCN1c1nc(Nc2cc(C3CC3)[nH]n2)c2cccn2n1
active: Potency [1] 0.166 µM | Potency [2] 0.0743 µM | Potency [3] 0.0066 µM | Potency [11] 0.0209 µM | Potency [4] 0.0235 µM | Potency [12] 0.0469 µM | Potency [6] 0.0166 µM | Potency [8] 0.0296 µM | Potency [14] 0.0743 µM | Potency [15] 0.118 µM | Potency [17] 1.48 µM | Potency [10] 0.0332 µM

Cc1ccccc1C(=O)c1ccc(Nc2ccc(Br)cc2N)cc1Cl
active: Potency [1] 7.43 µM | Potency [2] 14.8 µM | Potency [3] 5.26 µM | Potency [11] 16.6 µM | Potency [4] 23.5 µM | Potency [12] 6.62 µM | Potency [8] 14.8 µM | Potency [14] 11.8 µM | Potency [15] 10.5 µM | Potency [16] 16.6 µM | Potency [17] 16.6 µM | Potency [18] 11.8 µM | Potency [10] 18.7 µM

COc1c(C)c2c(c(O)c1CC=C(C)CCC(=O)OCCN1CCOCC1)C(=O)OC2
inactive: Potency [2]
active: Potency [1] 3.72 µM | Potency [12] 6.62 µM | Potency [7] 6.62 µM | Potency [8] 4.69 µM | Potency [9] 5.9 µM | Potency [14] 3.72 µM | Potency [15] 5.26 µM | Potency [17] 4.18 µM | Potency [18] 8.33 µM

CC[C@H](C=C[C@@H](C)[C@H]1CC[C@H]2[C@@H]3CC=C4C[C@@H](O)CC[C@]4(C)[C@@H]3CC[C@]12C)C(C)C
active: Potency [10] 1.02 µM
inactive: Potency [1] | Potency [2] | Potency [4] | Potency [5] | Potency [12] | Potency [6] | Potency [7] | Potency [13] | Potency [9] | Potency [16] | viability [17] 119% | Potency [18]

N#CC(=C1Nc2ccccc2S1)c1ccnc(OCc2ccc(CN3CCOCC3)cc2)n1
active: Potency [1] 0.059 µM | Potency [20] 0.0264 µM | Potency [3] 20.9 µM | Potency [11] 14.8 µM | Potency [4] 4.69 µM | Potency [12] 1.48 µM | Potency [6] 14.8 µM | Potency [7] 20.9 µM | Potency [13] 0.0372 µM | Potency [9] 18.7 µM | Potency [15] 8.33 µM | Potency [16] 16.6 µM | Potency [18] 5.26 µM | Potency [10] 1.18 µM

CNC(=O)c1cc(Oc2ccc(NC(=O)Nc3ccc(Cl)c(C(F)(F)F)c3)c(F)c2)ccn1
active: Potency [1] 4.69 µM | Potency [20] 2.96 µM | Potency [3] 23.5 µM | Potency [11] 8.33 µM | Potency [19] 13.2 µM | Potency [5] 23.5 µM | Potency [12] 2.09 µM | Potency [6] 20.9 µM | Potency [7] 16.6 µM | Potency [8] 20.9 µM | Potency [13] 6.62 µM | Potency [17] 20.9 µM | Potency [10] 0.935 µM
inactive: Potency [16]

CCN1C[C@H](C)n2c(c(O)c3c(=O)n(Cc4ccc(F)c(Cl)c4)nc(C(=O)NC)c32)C1=O
active: Potency [11] 2.64 µM | Potency [6] 3.32 µM
inactive: Potency [1] | Potency [20] | Potency [4] | Potency [5] | Potency [12] | Potency [8] | Potency [13] | Potency [9] | Potency [16] | Potency [18] | Potency [10]

Reference: PubChem BioAssay (NCATS)
